Here are results for 40 sequences from publication PMC9838217, “Structure of SALL4 zinc finger domain reveals link between AT-rich DNA binding and Okihiro syndrome”.

Changes are numbered by the printed parent chain.

The target of the first test is T1, SALL4 ZFC4 WT (HT-SELEX) (Mus musculus, UniProt Q8BX22 870-940).
T1 sequence: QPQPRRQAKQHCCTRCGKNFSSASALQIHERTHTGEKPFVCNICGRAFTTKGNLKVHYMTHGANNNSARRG
Put plainly: HT-SELEX; high values mean tight binding. Conditions: protein: recombinant; vector His6-GST; dsDNA, one strand shown. The procedure, abridged: (§1)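 Binding signal is defined as the fold change of each canonical k-mer's read fraction versus the initial random library. Selections used 1 µg of purified recombinant mouse SALL4 zinc finger cluster 4 (residues 870–940) with library DNA (1.5 µg first cycle, 200 ng later) in 100 µl of 10 mM Tris–HCl pH 7.5, 50 mM NaCl, poly(dI-dC) and DTT, for 10 min at room temperature, followed by Ni2+ bead capture, washing and PCR. Up to 6 such cycles were run in triplicate before MiSeq sequencing and 6-mer scanning.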
As to GTACAC, the binding signal turned out to be 0.768 ± 0.0559 fold-change vs cycle 0.

On to ACGGAA, for which the binding signal was 0.706 ± 0.0319 fold-change vs cycle 0.

Regarding AGACAC, the binding signal is 0.683 ± 0.0462 fold-change vs cycle 0.

With AGGGAG, the binding signal worked out at 0.59 ± 0.0373 fold-change vs cycle 0.

Regarding GGTTAC, the binding signal came to 0.891 ± 0.0455 fold-change vs cycle 0.

With CGAGAG, the binding signal was found to be 0.428 ± 0.0305 fold-change vs cycle 0.

In the case of TGCGAA, the binding signal was 0.447 ± 0.0325 fold-change vs cycle 0.

For CTGTAA, the binding signal stood at 1.29 ± 0.062 fold-change vs cycle 0.

Turning to CTTACA, the binding signal is 1.41 ± 0.0514 fold-change vs cycle 0.

On to ATACCG, for which the binding signal turned out to be 0.646 ± 0.0192 fold-change vs cycle 0.

For the sequence CTTACC, the binding signal stood at 0.909 ± 0.0427 fold-change vs cycle 0.

Consider CTTGAA, for which the binding signal is 1.25 ± 0.0309 fold-change vs cycle 0.

Turning to CACATC, the binding signal is 0.757 ± 0.0342 fold-change vs cycle 0.

On to ATACGC, for which the binding signal amounted to 0.486 ± 0.0113 fold-change vs cycle 0.

Regarding CACAAC, the binding signal is 0.647 ± 0.0332 fold-change vs cycle 0.

Regarding ACACGT, the binding signal is 0.75 ± 0.0296 fold-change vs cycle 0.

On to ACGATA, for which the binding signal is 1.28 ± 0.0502 fold-change vs cycle 0.

Take ATTACA: the binding signal was 2.21 ± 0.144 fold-change vs cycle 0.

With TCAGCA, the binding signal amounted to 0.676 ± 0.0405 fold-change vs cycle 0.

Regarding GAGAGC, the binding signal was 0.363 ± 0.00861 fold-change vs cycle 0.

As for AAGTAT, the binding signal worked out at 2.21 ± 0.135 fold-change vs cycle 0.

Regarding CCATAA, the binding signal came out at 1.51 ± 0.0387 fold-change vs cycle 0.

Take AGCAGG: the binding signal stood at 0.42 ± 0.0145 fold-change vs cycle 0.

ATTGTC: the binding signal is 1.14 ± 0.0493 fold-change vs cycle 0.

In the case of AGTTAC, the binding signal turned out to be 1.44 ± 0.0411 fold-change vs cycle 0.

Turning to AAGTTG, the binding signal worked out at 1.18 ± 0.062 fold-change vs cycle 0.

Take CAACAG: the binding signal was determined as 0.698 ± 0.0379 fold-change vs cycle 0.

On to AATAGC, for which the binding signal came to 1 ± 0.0454 fold-change vs cycle 0.

For the sequence AACGTT, the binding signal amounted to 1.19 ± 0.0242 fold-change vs cycle 0.

On to CACGGA, for which the binding signal is 0.395 ± 0.0417 fold-change vs cycle 0.

As for GCATCC, the binding signal is 0.382 ± 0.0508 fold-change vs cycle 0.

Turning to ACAAGG, the binding signal turned out to be 0.796 ± 0.0489 fold-change vs cycle 0.

On to CAAAAA, for which the binding signal was determined as 1.52 ± 0.0617 fold-change vs cycle 0.

With GAATTC, the binding signal is 1.29 ± 0.0387 fold-change vs cycle 0.

With AAAGAG, the binding signal amounted to 1.26 ± 0.0407 fold-change vs cycle 0.

Take CTCGTC: the binding signal came to 0.385 ± 0.0153 fold-change vs cycle 0.

AGGCTA: the binding signal was 0.619 ± 0.0154 fold-change vs cycle 0.

Consider AGACCG, for which the binding signal came out at 0.32 ± 0.0198 fold-change vs cycle 0.

For TACTGA, the binding signal was 1.38 ± 0.119 fold-change vs cycle 0.

Turning to TACGCA, the binding signal was determined as 0.51 ± 0.0296 fold-change vs cycle 0.

The next test has as its target T2, SALL4 ZFC4 R900W (HT-SELEX) (Mus musculus, UniProt Q8BX22 870-940, R900W).
T2 sequence: T1 sequence with R31W
Put plainly: HT-SELEX; high values mean tight binding. The settings on record: protein: recombinant; vector His6-GST; dsDNA, one strand shown. Put shortly:
as §1
In the case of GTACAC, the binding signal came to 0.868 ± 0.0144 fold-change vs cycle 0.

With ACGGAA, the binding signal is 0.803 ± 0.0284 fold-change vs cycle 0.

Turning to AGACAC, the binding signal is 0.821 ± 0.037 fold-change vs cycle 0.

For AGGGAG, the binding signal is 0.667 ± 0.0517 fold-change vs cycle 0.

Take GGTTAC: the binding signal is 1.05 ± 0.0396 fold-change vs cycle 0.

As for CGAGAG, the binding signal is 0.515 ± 0.0447 fold-change vs cycle 0.

TGCGAA: the binding signal was 0.488 ± 0.0122 fold-change vs cycle 0.

On to CTGTAA, for which the binding signal was found to be 1.42 ± 0.0769 fold-change vs cycle 0.

On to CTTACA, for which the binding signal was determined as 1.55 ± 0.0884 fold-change vs cycle 0.

With ATACCG, the binding signal was 0.699 ± 0.038 fold-change vs cycle 0.

As to CTTACC, the binding signal stood at 1.06 ± 0.0534 fold-change vs cycle 0.

For CTTGAA, the binding signal is 1.42 ± 0.0651 fold-change vs cycle 0.

On to CACATC, for which the binding signal was 0.861 ± 0.0321 fold-change vs cycle 0.

Regarding ATACGC, the binding signal amounted to 0.531 ± 0.0184 fold-change vs cycle 0.

Regarding CACAAC, the binding signal came to 0.72 ± 0.018 fold-change vs cycle 0.

Regarding ACACGT, the binding signal was determined as 0.89 ± 0.061 fold-change vs cycle 0.

On to ACGATA, for which the binding signal was determined as 1.3 ± 0.0452 fold-change vs cycle 0.

For the sequence ATTACA, the binding signal came out at 2.06 ± 0.11 fold-change vs cycle 0.

Turning to TCAGCA, the binding signal was 0.74 ± 0.0606 fold-change vs cycle 0.

Take GAGAGC: the binding signal was 0.422 ± 0.0138 fold-change vs cycle 0.

On to AAGTAT, for which the binding signal is 2.14 ± 0.158 fold-change vs cycle 0.

For the sequence CCATAA, the binding signal was 1.36 ± 0.0383 fold-change vs cycle 0.

Take AGCAGG: the binding signal was found to be 0.478 ± 0.0232 fold-change vs cycle 0.

Take ATTGTC: the binding signal amounted to 1.21 ± 0.0499 fold-change vs cycle 0.

As to AGTTAC, the binding signal came out at 1.56 ± 0.0396 fold-change vs cycle 0.

Take AAGTTG: the binding signal is 1.32 ± 0.0296 fold-change vs cycle 0.

For the sequence CAACAG, the binding signal was found to be 0.824 ± 0.0446 fold-change vs cycle 0.

With AATAGC, the binding signal is 1.07 ± 0.0474 fold-change vs cycle 0.

On to AACGTT, for which the binding signal stood at 1.33 ± 0.0216 fold-change vs cycle 0.

Regarding CACGGA, the binding signal is 0.459 ± 0.0312 fold-change vs cycle 0.

In the case of GCATCC, the binding signal turned out to be 0.43 ± 0.0105 fold-change vs cycle 0.

Turning to ACAAGG, the binding signal stood at 0.976 ± 0.041 fold-change vs cycle 0.

On to CAAAAA, for which the binding signal came out at 1.38 ± 0.0576 fold-change vs cycle 0.

As to GAATTC, the binding signal was 1.38 ± 0.0509 fold-change vs cycle 0.

AAAGAG: the binding signal came out at 1.46 ± 0.0773 fold-change vs cycle 0.

In the case of CTCGTC, the binding signal came to 0.487 ± 0.019 fold-change vs cycle 0.

Take AGGCTA: the binding signal amounted to 0.751 ± 0.013 fold-change vs cycle 0.

Consider AGACCG, for which the binding signal is 0.393 ± 0.0317 fold-change vs cycle 0.

In the case of TACTGA, the binding signal amounted to 1.53 ± 0.139 fold-change vs cycle 0.

Turning to TACGCA, the binding signal came to 0.54 ± 0.0242 fold-change vs cycle 0.

A further test has as its target T3, SALL4 ZFC4 G921D (HT-SELEX) (Mus musculus, UniProt Q8BX22 870-940, G921D).
T3 sequence: T1 sequence with G52D
The experiment in a line: HT-SELEX; high values mean tight binding. Conditions: protein: recombinant; vector His6-GST; dsDNA, one strand shown. Put shortly:
as §1
Turning to GTACAC, the binding signal is 0.9395 ± 0.00736 fold-change vs cycle 0.

As for ACGGAA, the binding signal came out at 0.868 ± 0.0441 fold-change vs cycle 0.

On to AGACAC, for which the binding signal stood at 0.923 ± 0.0183 fold-change vs cycle 0.

Turning to AGGGAG, the binding signal is 0.737 ± 0.0368 fold-change vs cycle 0.

Take GGTTAC: the binding signal turned out to be 1.01 ± 0.0443 fold-change vs cycle 0.

With CGAGAG, the binding signal worked out at 0.628 ± 0.0528 fold-change vs cycle 0.

On to TGCGAA, for which the binding signal was found to be 0.618 ± 0.0628 fold-change vs cycle 0.

As to CTGTAA, the binding signal was 1.33 ± 0.121 fold-change vs cycle 0.

On to CTTACA, for which the binding signal was determined as 1.43 ± 0.0941 fold-change vs cycle 0.

For ATACCG, the binding signal was determined as 0.799 ± 0.0271 fold-change vs cycle 0.

CTTACC: the binding signal stood at 1.02 ± 0.0246 fold-change vs cycle 0.

In the case of CTTGAA, the binding signal turned out to be 1.32 ± 0.0914 fold-change vs cycle 0.

With CACATC, the binding signal is 0.929 ± 0.0433 fold-change vs cycle 0.

Consider ATACGC, for which the binding signal is 0.66 ± 0.0195 fold-change vs cycle 0.

Take CACAAC: the binding signal worked out at 0.828 ± 0.0337 fold-change vs cycle 0.

With ACACGT, the binding signal stood at 0.954 ± 0.0298 fold-change vs cycle 0.

On to ACGATA, for which the binding signal was 1.26 ± 0.0543 fold-change vs cycle 0.

As to ATTACA, the binding signal came out at 1.82 ± 0.177 fold-change vs cycle 0.

Turning to TCAGCA, the binding signal turned out to be 0.841 ± 0.0603 fold-change vs cycle 0.

Consider GAGAGC, for which the binding signal is 0.588 ± 0.0466 fold-change vs cycle 0.

AAGTAT: the binding signal was determined as 1.87 ± 0.204 fold-change vs cycle 0.

As for CCATAA, the binding signal came out at 1.28 ± 0.051 fold-change vs cycle 0.

As for AGCAGG, the binding signal was 0.561 ± 0.0608 fold-change vs cycle 0.

Turning to ATTGTC, the binding signal was 1.24 ± 0.0435 fold-change vs cycle 0.

For the sequence AGTTAC, the binding signal came to 1.49 ± 0.117 fold-change vs cycle 0.

On to AAGTTG, for which the binding signal was determined as 1.29 ± 0.0737 fold-change vs cycle 0.

CAACAG: the binding signal worked out at 0.869 ± 0.0293 fold-change vs cycle 0.

For AATAGC, the binding signal came to 1.11 ± 0.00486 fold-change vs cycle 0.

With AACGTT, the binding signal is 1.24 ± 0.0303 fold-change vs cycle 0.

As to CACGGA, the binding signal worked out at 0.571 ± 0.0613 fold-change vs cycle 0.

Take GCATCC: the binding signal was determined as 0.551 ± 0.0913 fold-change vs cycle 0.

ACAAGG: the binding signal is 0.945 ± 0.0282 fold-change vs cycle 0.

CAAAAA: the binding signal turned out to be 1.35 ± 0.0641 fold-change vs cycle 0.

Regarding GAATTC, the binding signal came out at 1.33 ± 0.0652 fold-change vs cycle 0.

AAAGAG: the binding signal is 1.33 ± 0.0951 fold-change vs cycle 0.

With CTCGTC, the binding signal amounted to 0.571 ± 0.0514 fold-change vs cycle 0.

Turning to AGGCTA, the binding signal worked out at 0.829 ± 0.0213 fold-change vs cycle 0.

On to AGACCG, for which the binding signal was 0.525 ± 0.0509 fold-change vs cycle 0.

As to TACTGA, the binding signal is 1.42 ± 0.164 fold-change vs cycle 0.

Take TACGCA: the binding signal was found to be 0.668 ± 0.0555 fold-change vs cycle 0.
